Data reported in PubChem BioAssay AID1822 (The Scripps Research Institute Molecular Screening Center, 2009).
Among all 290,000 compounds or so, about 3,500 (1.2%) were called active.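 How the source made its calls: active means inhibition above the campaign mean inhibition over all tested compounds plus 3 SD (cut at about 28% in these data); inactive means the rest.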 What follows is part of a selection rich in actives, with near analogues and random picks from the rest.

The compounds below were run on M18 aspartyl aminopeptidase (Plasmodium falciparum 3D7) (assay: PfM18AAP inhibitors, malaria aminopeptidase, primary screen, biochemical, QFRET, recombinant enzyme (AID 1822;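 further: 0% = plate median of test compound wells and 100% = 2 mM ZnCl2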)). Conditions: H-Glu-NHMec fluorogenic cleavage, at 7.35 µM, stronger effect = higher value.

| SMILES | inhibition |
| --- | --- |
| CCOc1ccc(-c2cc(C)[n+](CCN(CC)CC)c(-c3ccc(OCC)cc3)c2)cc1 | -4.54% (inactive) |
| Cc1cccc(N2C(=O)NC(=O)/C(=C\c3cnn(-c4ccccc4)c3)C2=O)c1 | -3.93% (inactive) |
| COc1cccc(N2C(=O)NC(=O)/C(=C\c3ccc([N+](=O)[O-])s3)C2=O)c1 | 9.11% (inactive) |
| Cc1cccc(NC(=O)N2CC3CC(C2)c2cccc(=O)n2C3)c1 (stereo not given) | -2.4% (inactive) |
| COc1cccc(N2C(=O)NC(=O)/C(=C\c3cn(C)c4ccccc34)C2=O)c1 | 31.5% (active) |
